The values below come from PubChem BioAssay (NCI).

Molecules are shown by their SMILES. The panel holds about 83,000 compounds, 20% with a hit somewhere; the sample as a whole holds those more often.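 Treatment: one concentration, 48 hours, 96-well format. Scoring: percent growth, with anything below 10 considered active.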 Activity calls are given as the source filed them.

The assay relates to MDA-MB-468 breast. Put plainly: NCI-60 one-dose screen, 48 h (100 = growth as untreated, 0 = no growth, -100 = all killed). Particulars: 10 µM unless noted.
For `O=S(=O)(NCCNc1nccc(-c2c(-c3cccc(O)c3)nc3occn23)n1)c1cccc(F)c1`, the growth was 97% (inactive). For `O=C(O)/C=C\C(=O)Nc1ccc2c(c1)Cc1cc(F)ccc1-2`, the growth is 109% (inactive). With `CCOc1cc(\C=N/N=C(N)/C(N)=N\N=C/c2ccc(O)c(OCC)c2)ccc1O`, the growth was 111% (inactive). Turning to `COc1cc(/C=N/O)nc(-c2ccccn2)c1`, the growth is -16.9% (active). `O=c1c2cccc(F)c2sc2c(N3CCNCC3)nc3ccccc3c12`: the growth was 37.2% (inactive). For the molecule `COc1cccc(-c2nnc(COc3ccc(-c4nc5ccccc5[nH]4)cc3OC)o2)c1`, the growth is 84.6% (inactive).

Take `NNC(=O)CNC(=O)Nc1n[nH]c(=S)s1`: the growth was 111% (inactive).

With `Nc1nc(N)c2c(n1)NC(c1ccc(Cl)cc1)CC(c1ccc(Nc3nc(NCCO)nc(Nc4ccc(Cl)cc4)n3)cc1)=N2` (centres undefined), the growth is -29% (active). As to `NC(N)=N/N=C(\c1ccccc1)C(O)c1ccccc1` (centres undefined), the growth is 99.8% (inactive).

As for `N#CCCN=Nc1c(O)[nH]c2ccc([N+](=O)[O-])cc12`, the growth was 99.7% (inactive). As to `CC1(C)CC[C@]2(c3nnc(-c4ccncc4)o3)CC[C@]3(C)C(=CC[C@@H]4[C@@]5(C)CCC(=O)C(C)(C)[C@@H]5CC[C@]43C)[C@@H]2C1`, the growth is 80% (inactive).

On to `Cc1cc2c(cc1C)N(C(=O)CCl)CC(=O)N2`, for which the growth is -12.6% (active).

Turning to `COc1ccc(-c2nnc(SCC(=O)Nc3ccc(C(=O)/C=C/c4ccc(OC)c(OC)c4)cc3)o2)cc1`, the growth was 88.7% (inactive). As to `COc1cccc(-c2ccc3c(c2)NC(=O)/C3=C\c2ccc[nH]2)c1`, the growth was 3.08% (active).
